# Screens: PubChem, National Center for Advancing Translational Sciences (NCATS)
# An excerpt weighted towards active compounds, which were near 10% of everything screened.
# JMJD2A Tudor inh = inhibitors of human JMJD2A Tudor domain; AlphaScreen JMJD2A-Tudor / H3K4me3 peptide binding; Potency, µM (series often up to 114 µM), for the others: at the top dose activity change, negative = inhibition, hits mostly inhibitors; actives 4.4% (n = 390,000); AID 504339; also: % is scaled to controls: 0 for no effect and ±100 for the full control effect; nearly all actives have a fitted effect of over 50% in size
# BAZ2B block = inhibitors of human BAZ2B bromodomain. Q9UIF8. AlphaScreen BAZ2B-H3K14Ac peptide displacement. Potency, µM (top dose mostly 114 µM), for the others: at the top dose activity change, negative = inhibition, most hits filed as inhibitors. actives 4.4% (n = 360,000). AID 504333; also: % is scaled to controls: 0 for no effect and ±100 for the full control effect; nearly all actives have a fitted effect of over 60% in size
#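 Inhibition is scored as reduced AlphaScreen emission. The BAZ2B/b-H3(5-23)K14Ac complex (50 nM each) in PBS pH 7.4, 0.01% Tween-20 meets compound (up to 110 uM) for 30 min at RT before bead addition.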
# HP1b chromo inh = HP1-beta chromodomain-methylated histone interaction inhibition; P83916; AlphaScreen HP1-beta / biotin-H3K9me3 peptide binding; Potency, µM (titrated, usually from 114 µM), for inactives: at the top dose activity change, negative = inhibition, most hits filed as inhibitors; actives 0.56% (n = 390,000); AID 540317; also: nearly all actives have a fitted effect of over 70% in size
#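 Compound inhibition of the preformed complex between 50 nM HP1-beta and 50 nM biotinylated H3K9me3 peptide was read by AlphaScreen. Buffer was PBS pH 7.4 with 0.01% Tween-20. Incubations ran 30 min at room temperature, with 10 ug/mL donor/acceptor beads.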
# GLS inh = inhibitors of human glutaminase (GLS); AID 624170; GLS enzymatic activity, qHTS titration; actives 0.21% (n = 410,000); O94925; Potency, µM (highest dose often 45.5 µM), without a hit: top-dose activity change, negative = inhibition, hits mostly inhibitors; also: % is scaled to controls: 0 for no effect and ±100 for the full control effect
# Target sequence (O94925 whole entry, looked up): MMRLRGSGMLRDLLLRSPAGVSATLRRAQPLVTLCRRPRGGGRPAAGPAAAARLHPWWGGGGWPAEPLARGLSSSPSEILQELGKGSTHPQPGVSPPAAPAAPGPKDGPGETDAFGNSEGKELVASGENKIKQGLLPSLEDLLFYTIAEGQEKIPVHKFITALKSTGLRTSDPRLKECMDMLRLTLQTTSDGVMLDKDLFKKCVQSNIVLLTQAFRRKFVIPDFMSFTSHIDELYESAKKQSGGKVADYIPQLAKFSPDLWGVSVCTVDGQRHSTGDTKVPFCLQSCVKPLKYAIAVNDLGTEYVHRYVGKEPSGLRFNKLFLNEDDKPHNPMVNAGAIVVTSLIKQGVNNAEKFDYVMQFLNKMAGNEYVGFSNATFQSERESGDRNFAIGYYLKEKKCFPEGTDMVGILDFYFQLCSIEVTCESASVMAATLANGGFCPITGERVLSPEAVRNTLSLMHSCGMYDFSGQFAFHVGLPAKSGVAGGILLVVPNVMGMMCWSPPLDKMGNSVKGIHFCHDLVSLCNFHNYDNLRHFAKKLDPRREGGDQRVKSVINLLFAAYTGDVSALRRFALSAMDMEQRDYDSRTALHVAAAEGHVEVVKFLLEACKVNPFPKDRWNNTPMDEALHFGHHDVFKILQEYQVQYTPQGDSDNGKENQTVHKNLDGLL
#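 hKGA in 45 mM KH2PO4 pH 8.2, 0.02% Tween-20 with pin-transferred compounds; 1 mM L-glutamine (stock) plus glutamate oxidase/HRP/Amplex Red coupling added. Fluorescence read initially and after 30 min at RT.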
# G9a inh = blocks human histone lysine methyltransferase G9a; Q96KQ7; AID 504332; Potency, µM (series often up to 102 µM), for inactives: at the top dose activity, negative = inhibition, usual class: inhibitors; actives 8.8% (n = 350,000); G9a H3K9 monomethylation, AlphaScreen, 2 h; also: % is scaled to controls: 0 for no effect and ±100 for the full control effect; nearly all actives have a fitted effect of over 75% in size
#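 Signal arises when biotinylated H3K9 peptide, once monomethylated, bridges streptavidin donor and antibody-captured acceptor beads. Enzyme at 20 nM was preincubated 15 min with test compounds; peptide 500 nM and SAM 20 uM then reacted for 2 h.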
# The depositor's hits bear a star; u = inconclusive; x = not tested or not shown; [ ] = another dose, or the depositor's remark. Calls follow the shape of the dose curve; as a rule, active = well fitted curve in the direction sought with a large enough effect; inconclusive = small, poorly fitted or top-dose-only effect, or another doubt; inactive = no such curve, though single readings can be large; an effect the other way counts as inactive or inconclusive. Potency is read from the fitted curve at half-maximal effect.
SMILES,JMJD2A Tudor inh,BAZ2B block,HP1b chromo inh,GLS inh,G9a inh
O=C(NC(C(=O)N/N=C/c1cc([N+](=O)[O-])ccc1O)c1n[nH]c(=O)c2ccccc12)c1ccccc1 (centres undefined),45µM*,32µM*,4%,-9%,u
O=[N+]([O-])c1ccc(C[n+]2cccc3ccccc32)cc1,2%,-18%,22%,10%,14µM*
COc1ccc(C2=Nn3c(C)nnc3SC2)cc1,65%,u,99%,-1%,45µM*
NC(=O)NC(=O)CSc1nnc(-c2ccc(Cl)cc2)n1CC1CCCO1 (centres undefined),-9%,1%,36%,3%,-5%
O=C(OCC(=O)c1ccc(Cl)cc1Cl)c1ccccn1,40µM*,x,28%,0%,x
O=c1c(CN2CCN(c3ccccn3)CC2)coc2ccccc12,22µM*,79µM*,u,18%,u
COc1ccc2sc(SCCCS(=O)(=O)O)[n+](CCCS(=O)(=O)[O-])c2c1,16µM*,56µM*,27%,15%,u
N#CC1=C(N)NC(SCc2ccc(Cl)cc2)=C(C#N)C12CCCCC2,u,-9%,-2%,14%,-12%
O=C(/C=C/c1c(Cl)cccc1Cl)NCc1ccco1,-10%,-1%,9%,8%,6%
O=C(CSc1ncccn1)Nc1ccc2[nH]c(=O)[nH]c2c1,-6%,9%,26%,-2%,14µM*
O=C(CN1CCCCCCC1)N/N=C/c1ccccc1F,71µM*,56µM*,-3%,19%,13µM*
COc1ccc2cc3c(N)nn(C(=O)c4ccc(OC)c(OC)c4)c3nc2c1,-27%,79µM*,27%,-4%,u
COc1ccc(C2CC(=O)N3CN(C4CCCCC4)CSC3=C2C#N)c(OC)c1 (centres undefined),3.5µM*,x,u,11%,2.5µM*
COc1ccc(-c2cn3cccnc3n2)cc1NC(=O)COc1ccccc1,-10%,-15%,22%[57 µM],6%,3%[59 µM]
Cc1cccc(N(Cc2ccccc2F)S(C)(=O)=O)c1,-3%,3%,28%,7%,u
CCCc1cc(=O)oc2c3c(ccc12)OCN(Cc1ccccc1OC)C3,7%,0%,45%,8%,-2%[59 µM]
N#CCCN1CCN(C(=S)c2ccc(-c3cccc(Cl)c3)o2)CC1,35µM*,35µM*,u,2%,8.9µM*
COc1ccc(/C=C2/SC(=S)N(NS(=O)(=O)c3ccccc3)C2=O)cc1,u,-28%,1%,u,u
CC(C)CN(C(=O)CSc1nn(-c2ccc(Cl)cc2)c(=S)s1)C1CCS(=O)(=O)C1 (centres undefined),-15%,0%,5%,11%,20µM*
COCCNC(=O)C(C)N1c2cccc3cccc(c23)S1(=O)=O (centres undefined),-35%,7%,-1%,-3%,9%[59 µM]
COc1ccccc1NC(=O)C(=O)N/N=C(\C)CC(=O)Nc1ccccc1C(F)(F)F,-4%,3%,51%,0%,5%
CCOC(=O)c1cccnc1SCc1cc(=O)n2ccccc2n1,-2%,0%,21%,7%,-30%
c1cc2cn[nH]c2cc1NC1CCCCCC1,u,u,-3%,-23%,4.5µM*
Cc1ccc(Cn2cc(S(=O)(=O)c3cccc(Cl)c3)c(=O)c3cc(F)c(N4CCOCC4)cc32)cc1,-1%,-1%,37%,-1%,-1%[59 µM]
O=C(O)c1ccc(S(=O)(=O)c2ccccc2C(=O)O)c([N+](=O)[O-])c1,-33%,-18%,68%,-7%,u
SMILES,JMJD2A Tudor inh,BAZ2B block,HP1b chromo inh,GLS inh,G9a inh
CCN(CC)C(=O)c1[nH]cnc1C(=O)NCCCCCNC(=O)OC(C)(C)C,-6%,3%,24%,2%,6%[2.33 µM]
Cn1cnc(C(=O)N2CCc3ccccc3C2)c1C(=O)N1CCc2ccccc2C1,16µM*,x,u,5%,x
O=[N+]([O-])c1ccc2c(c1)C(=Nc1ccccc1)c1ccccc1-2,32µM*,x,u,-9%,x
CC(C)(C)C(=O)N1CCC2CC1c1cc(-c3ccc4c(c3)OCO4)ccc12 (centres undefined),x,x,x,-1%,x
BrC(=C\c1ccccc1)/C=N/n1cnnc1,-7%,-3%,22%,1%,16%
O=C1C(=O)N(CCN2CCOCC2)C(c2ccc(Cl)c(Cl)c2)/C1=C(/O)c1ccc2c(c1)OCO2 (centres undefined),-18%,-33%,25%,4%,u
CC1(C)Cc2cccc(OCC(O)CN3CCN(c4ccccn4)CC3)c2O1 (centres undefined),-18%,2%,24%,-8%,-7%[59 µM]
CCOC(=O)c1cn2nc(Oc3cccc(F)c3)ccc2n1,-12%,-3%,25%,5%,16%[59 µM]
O=C(O)CCc1ccc(-c2ccc(Br)cc2)n1-c1ccc(O)cc1,u,40µM*,u,39%,45µM*
O=c1[nH]c2ccc(Cl)cc2c(-c2ccccc2)c1CN1CCOCC1,u,-9%,2%,-10%,35µM*
S=C(NCCCN1CCOCC1)NCCCN1CCOCC1,7%[57.1 µM],7%,u,12%,8.9µM*
O=C(NCCCn1ccnc1)C(=O)NCC(c1ccco1)N1CCN(c2ccccc2)CC1 (centres undefined),-7%[11.4 µM],56µM*,39%,64%,-6%
Cc1ccc(NC(=O)c2cccc(C(F)(F)F)c2)cc1NC(=O)c1[nH]cnc1C(N)=O,u,56µM*,31%,3%,3%[0.501 µM]
O=C(O)c1cccc(-n2cccc2/C=C2/SC(=O)N(CC(=O)N3CCCC3)C2=O)c1,40µM*,50µM*,u,x,45µM*
Cc1c(Cl)cccc1NC(=O)CSc1ccc(-c2ccccn2)nn1,u,5%,70%,4%,-6%[59 µM]
C[C@@H]1CN([C@@H](C)CO)C(=O)CCCn2nncc2CO[C@H]1CN(C)C(=O)c1ccc(N2CCN(C)CC2)cc1,x,x,x,-4%,x
O=C(NCC1CCCCC1)C1(CC2CC(c3ccc(Cl)cc3)=NO2)CCNCC1 (centres undefined),-18%,-1%,38%,-8%,45µM*
O=C(NCC(c1ccco1)N1CCc2ccccc21)c1ccccc1Cl (centres undefined),u,u,u,18%,23%[0.501 µM]
N#CCCN1CCN(C(=S)c2ccc(-c3ccc(Cl)c(Cl)c3)o2)CC1,50µM*,x,u,-2%,u
